From paper PMC6212790, “How bacterial xenogeneic silencer rok distinguishes foreign from self DNA in its resident genome” come the findings set out here.

In all, about 33,000 sequences were measured (“e-score”: median about -0.037, highest 2% from about 0.34 on). The list comes from a sample in which the highest values are over-represented; it also holds similar and randomly drawn sequences.

The target of this experiment is T1, GST-Rok (full length) (Bacillus subtilis subsp. subtilis str. …, UniProt O34857 1-191).
T1 sequence: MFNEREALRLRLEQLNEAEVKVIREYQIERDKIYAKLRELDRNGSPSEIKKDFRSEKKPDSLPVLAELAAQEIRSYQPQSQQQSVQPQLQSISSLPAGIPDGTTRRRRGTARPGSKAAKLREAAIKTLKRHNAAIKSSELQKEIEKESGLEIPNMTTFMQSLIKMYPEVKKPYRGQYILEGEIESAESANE
Description: protein binding microarray; Rok is a gene silencer of Bacillus subtilis; high values mean tight binding. As to conditions: protein: recombinant; tags: GST (pTH5325, pDEST15-Magic modified); dsDNA, one strand shown. Put shortly:
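Each has a 25-mer constant primer and a 35-mer variable part from a de Bruijn sequence of order 10, covering every non-palindromic 8-mer at least 32 times (palindromic 16). Preference for each 8-mer is given as a rank-based, unitless enrichment score (E-score). Its range runs from 0.5 (most favored) to −0.5 (most disfavored).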
CGGAATTA: the binding signal was 0.239 E-score.

Take ACTAGGCG: the binding signal was -0.156 E-score.

ACCGATAG: the binding signal is 0.0776 E-score.

For the sequence CGGTGTTC, the binding signal was -0.0645 E-score.

GTATTAGA: the binding signal was 0.22 E-score.

In the case of ATTTTCTA, the binding signal was determined as 0.397 E-score.

Take GCATTTAA: the binding signal was 0.115 E-score.

In the case of GTTACGTA, the binding signal was 0.169 E-score.

Consider TTAGTAAA, for which the binding signal is 0.237 E-score.

With GACCAAGA, the binding signal is 0.0064 E-score.

Regarding AACTACGT, the binding signal came out at 0.306 E-score.

Consider CATCGTTC, for which the binding signal came to -0.0505 E-score.

For the sequence ACTATACG, the binding signal is 0.0122 E-score.

For the sequence AACCTCGC, the binding signal was -0.106 E-score.

Regarding ACTATTGC, the binding signal came out at 0.401 E-score.

Regarding CCATGCTA, the binding signal amounted to 0.073 E-score.

With CTATAAGC, the binding signal stood at 0.113 E-score.

As to ACCAATCC, the binding signal came to 0.0382 E-score.

Regarding GTACCAGA, the binding signal is -0.0447 E-score.

For GACCCAGA, the binding signal is -0.174 E-score.

For the sequence CTGTATAA, the binding signal came to 0.265 E-score.

On to ACAAACTC, for which the binding signal stood at 0.155 E-score.

Turning to TACTAGTA, the binding signal amounted to 0.45 E-score.

AATGTAAT: the binding signal is 0.326 E-score.

Take CGGAAATC: the binding signal is 0.0575 E-score.

For GTTAATAA, the binding signal came out at 0.303 E-score.

Turning to AACTCTGA, the binding signal was found to be 0.0339 E-score.

For TTTATAAA, the binding signal stood at 0.367 E-score.

Turning to ATATTCTA, the binding signal is 0.424 E-score.

As for GTAGTACA, the binding signal is 0.236 E-score.

On to AGCGGTAC, for which the binding signal was -0.166 E-score.

Take TGTAGAAA: the binding signal worked out at 0.396 E-score.

As for ACATAACC, the binding signal was found to be 0.0404 E-score.

ACCAGTAT: the binding signal is 0.255 E-score.

As to ACTAATCA, the binding signal was 0.154 E-score.

Take AGACAACG: the binding signal worked out at -0.0674 E-score.

As to ACTAGAAT, the binding signal amounted to 0.356 E-score.

On to ACATTGTA, for which the binding signal was 0.222 E-score.

Regarding ATTTATAA, the binding signal turned out to be 0.333 E-score.

As to ACGAGTAG, the binding signal amounted to -0.0634 E-score.

With CGGTAGAG, the binding signal amounted to 0.0632 E-score.

Consider AGTAACTA, for which the binding signal came out at 0.421 E-score.

As to CCTAGCGA, the binding signal is -0.111 E-score.

AGACCAAT: the binding signal worked out at -0.0485 E-score.

On to ATCTACCG, for which the binding signal stood at 0.409 E-score.

For GTGCTTTA, the binding signal is -0.00122 E-score.

For the sequence ATGCTATA, the binding signal was 0.339 E-score.

As for CGCAGACA, the binding signal was found to be -0.162 E-score.

With GAAAACCA, the binding signal was -0.118 E-score.

Consider CAGTAGGC, for which the binding signal came to -0.157 E-score.

For CCACTGTC, the binding signal came to -0.188 E-score.

With AATCGGAA, the binding signal turned out to be 0.0335 E-score.

In the case of CACTGACA, the binding signal is -0.161 E-score.

As for CTAATGAC, the binding signal was -0.05 E-score.

Consider ATATAAAG, for which the binding signal was found to be 0.17 E-score.

For AACTACCC, the binding signal was 0.292 E-score.

With AGTACTTG, the binding signal turned out to be 0.297 E-score.

Turning to CTATAATA, the binding signal came to 0.355 E-score.

Turning to TACCGCCA, the binding signal was 0.0353 E-score.

With AAAAATAC, the binding signal came out at 0.32 E-score.

Consider GTAATGAA, for which the binding signal was -0.0724 E-score.

GAATCTAC: the binding signal was 0.425 E-score.

For the sequence TCCTTAAA, the binding signal worked out at -0.0816 E-score.

As for GATTTATA, the binding signal was 0.315 E-score.

AAGTACTG: the binding signal was 0.114 E-score.

For the sequence TATCAATA, the binding signal worked out at 0.343 E-score.

For the sequence AACTTCAT, the binding signal came to 0.0811 E-score.

In the case of AACTTCTA, the binding signal turned out to be 0.296 E-score.

CCACTACA: the binding signal turned out to be 0.0814 E-score.

GATAGAAA: the binding signal amounted to 0.307 E-score.

For the sequence AGTAACTC, the binding signal stood at 0.0592 E-score.

Turning to CCTTAATC, the binding signal worked out at -0.174 E-score.

As to CTGGCAGA, the binding signal came to -0.0653 E-score.

In the case of CCTACTAC, the binding signal came out at 0.258 E-score.

For the sequence AATATCTG, the binding signal is 0.268 E-score.

GAATTTAC: the binding signal was determined as 0.268 E-score.

Take GAGATATC: the binding signal came to 0.181 E-score.

As for AAGCGCAG, the binding signal was -0.165 E-score.

For CATCTATC, the binding signal is 0.289 E-score.

As to AATATTGG, the binding signal amounted to 0.103 E-score.

For GGATATAA, the binding signal amounted to 0.271 E-score.

As to CTTATATA, the binding signal was 0.253 E-score.

For ATGAGATA, the binding signal is 0.346 E-score.

For ATCAGCAA, the binding signal was -0.0224 E-score.

As for ATGGTAAC, the binding signal is 0.214 E-score.

Take AGTATACT: the binding signal was found to be 0.338 E-score.

For ATCTACAT, the binding signal came out at 0.372 E-score.

In the case of GCATGTCA, the binding signal worked out at -0.0408 E-score.

Take GTATAACA: the binding signal was 0.208 E-score.

As to ATAAGTGA, the binding signal is 0.123 E-score.

As to ACTATCAC, the binding signal was found to be 0.34 E-score.

As to ATGAATTA, the binding signal is 0.353 E-score.

Turning to GATCTAAC, the binding signal is 0.12 E-score.

Take AATCGATA: the binding signal is 0.281 E-score.

Turning to AAGTAACT, the binding signal was determined as 0.225 E-score.

Consider ACAAGTCG, for which the binding signal amounted to -0.122 E-score.

With GATAGCAA, the binding signal is 0.189 E-score.

Regarding ACTAACTC, the binding signal is 0.12 E-score.

For ATGTACCA, the binding signal worked out at 0.342 E-score.

For CATCTATA, the binding signal is 0.199 E-score.

Take CATAGCTA: the binding signal is 0.306 E-score.

For AGGCTCGA, the binding signal was determined as -0.0603 E-score.

CGCCGACG: the binding signal came to -0.0281 E-score.

For the sequence AAAGAATA, the binding signal is 0.138 E-score.
